PP1 inh – counter-screen for PP5 inhibitors: inhibitors of human PP1-alpha; inhibition, % at 6.7 µM; purified PP1alpha, OMFP fluorescence; 320,000 compounds, 0.9% hits; AID 2235;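 active = inhibition above the mean inhibition of all tested compounds plus 3 SD, computed separately for each screening campaign, cut at about 15% in these data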
Exocytosis inh – blocks lytic granule exocytosis; TALL-104 LAMP-1 surface exposure, flow cytometry; cells stimulated with thapsigargin and PMA; inhibition, % at 10 µM; 360,000 compounds, 0.66% hits;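 active = inhibition above about 55%, limit read from the data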
NadD block – blocks S. aureus nicotinate mononucleotide adenylyltransferase; purified NadD enzyme, colorimetric absorbance read-out; inhibition, % at 20 µM; 360,000 compounds, 0.78% hits; AID 602399; in the data active = inhibition above about 26%
B2AR ag – activates human beta-2 adrenergic receptor causing internalization; Am2.2-beta2AR cells, FAP receptor internalization, flow cytometry; response, % (concentration not given with the values); P07550; 340,000 compounds, 0.43% hits;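 active = response above a set limit, near 3 SD of response in nonfluorescent compounds, cut at about 42% in these data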
GRK2 inh – blocks RNA aptamer binding to human GRK2. P25098. bead flow cytometry, FAM-aptamer displacement from GRK2. inhibition of aptamer binding, % at 10 µM. 330,000 compounds, 0.59% hits;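 active = inhibition of aptamer binding above 40%, roughly 3 SD of noise, on plates passing a quality check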;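 also: median bead fluorescence of bound FAM aptamer so fluorescent compounds give negative values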
Target sequence (P25098 whole entry, looked up): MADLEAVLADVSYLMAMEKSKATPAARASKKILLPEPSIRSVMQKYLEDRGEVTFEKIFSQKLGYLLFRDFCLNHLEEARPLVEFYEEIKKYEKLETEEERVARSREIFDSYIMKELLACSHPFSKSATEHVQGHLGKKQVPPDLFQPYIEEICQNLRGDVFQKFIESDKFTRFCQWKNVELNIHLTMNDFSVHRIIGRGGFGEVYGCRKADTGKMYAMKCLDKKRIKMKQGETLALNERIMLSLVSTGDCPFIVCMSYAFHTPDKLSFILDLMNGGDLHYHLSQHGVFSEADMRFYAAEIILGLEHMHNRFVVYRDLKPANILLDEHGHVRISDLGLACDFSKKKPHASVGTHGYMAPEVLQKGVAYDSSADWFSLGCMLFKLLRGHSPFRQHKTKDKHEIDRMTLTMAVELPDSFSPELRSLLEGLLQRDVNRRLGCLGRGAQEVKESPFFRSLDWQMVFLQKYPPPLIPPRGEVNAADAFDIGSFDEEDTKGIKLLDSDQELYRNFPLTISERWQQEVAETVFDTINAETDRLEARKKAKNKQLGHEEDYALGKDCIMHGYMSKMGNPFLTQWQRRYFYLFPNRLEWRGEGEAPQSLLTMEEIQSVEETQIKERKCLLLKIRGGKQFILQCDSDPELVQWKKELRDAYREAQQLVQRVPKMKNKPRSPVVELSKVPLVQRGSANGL
PP1 inh confirm – human PP1 phosphatase inhibition, confirmation; 1,900 compounds, 52% hits; inhibition, % at 6.7 µM; shares compounds with PP1 inh; purified PP1alpha, OMFP substrate fluorescence;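 active = mean PP1 inhibition above a set limit taken from the earlier primary screen, cut at about 15% in these data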
PP5 counter – counter-screen for PP1 inhibitors: human PP5 phosphatase inhibition; shares compounds with PP1 inh; purified PP5c, OMFP fluorescence; inhibition, % at 6.7 µM; 1,900 compounds, 4% hits; AID 2360;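 active = mean PP5 inhibition over triplicate wells above about 9.5% taken from the earlier PP1 screen, limit read from the data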
Each line names hits and unclear results; the compound was inactive in the other large screens (follow-up assays come after a bar, where shown). An excerpt weighted towards active compounds, which were near 2.9% of everything screened.

COc1ccc(CCNC(=O)COc2ccc(S(=O)(=O)NCC(C)C)cc2Cl)cc1OC	PP1 inh 18 | PP1 inh confirm inactive | PP5 counter inactive
O=[N+]([O-])c1cc(CN2CCCC2)c2cccnc2c1O	PP1 inh 18.1, NadD block 74.4 | PP1 inh confirm inactive | PP5 counter inactive
O=C(O)CSCC(=O)N(Cc1ccccc1)c1nc(-c2ccccc2)c(-c2ccccc2)s1	PP1 inh 26 | PP1 inh confirm 19 | PP5 counter inactive
O=C(N/N=C/c1ccncc1)c1cccc(NC(=O)c2ccc(Cl)cc2)c1	PP1 inh 31 | PP1 inh confirm inactive | PP5 counter inactive
COc1ccc(Nc2nccc(-c3cccc(N)c3)n2)cc1	none
CCN1C(=O)[C@H]2[C@@H](c3ccc(-c4ccc(F)cc4)cc3)N3CCCC[C@@]3(C(=O)OC)[C@H]2C1=O	none
O=C(NCc1ccccc1Br)c1cccc2c1C(=O)c1ccc(N3CCOCC3)cc1S2(=O)=O	PP1 inh 28 (no result: Exocytosis inh, NadD block, B2AR ag) | PP1 inh confirm 37 | PP5 counter inactive
CCC(=O)N1CCC1(C)C(=O)Nc1ccc(C)c(C)c1 (configuration not stated)	none (no result: PP1 inh, B2AR ag, GRK2 inh)
O=S(=O)(c1ccc(Br)s1)N1CCN(c2ccccc2)CC1	none
Cc1ccc(C)c(CSC2=NCCN2S(=O)(=O)c2ccccc2)c1	none
Cn1c2ccccc2c2cnn(CC(=O)Nc3ccc(Cl)cc3)c(=O)c21	PP1 inh 18 | PP1 inh confirm inactive | PP5 counter inactive
O=C(N/N=C/c1ccncc1)c1cccc(N/N=C/c2ccncc2)c1	none
O=C(NCc1ccccc1)c1ccc(NC(=O)C2CCC2)cc1	none (no result: PP1 inh, GRK2 inh)
CCCCC[C@H](C)N1C[C@H](COCc2ccccc2)Oc2cc(N3CC[C@H](N(C)C)C3)ccc2S1(=O)=O	none (no result: PP1 inh, B2AR ag, GRK2 inh)
CC1CN(S(=O)(=O)c2ccc(C(=O)Nc3nnc(-c4ccccn4)o3)cc2)CC(C)O1 (configuration not stated)	none
COc1cccc(NC(=O)COc2cccc(-n3cnnn3)c2)c1	none
COc1ccc(-c2cc(C(=O)N/N=C(\C)c3cccnc3)c3ccccc3n2)c(OC)c1	none
Brc1ccc(N/N=C(/N=Nc2nn[nH]n2)c2ccccc2)cc1	PP1 inh 19.2 | PP1 inh confirm 24.2 | PP5 counter inactive
COc1ccc(N(C(=O)c2snc(C(N)=O)c2N)C(C(=O)NC2CCCC2)c2cccs2)cc1OC (configuration not stated)	PP1 inh 17.8 | PP1 inh confirm 29.4 | PP5 counter inactive
Cc1nc(-c2ccccn2)nc(SCC(=O)c2ccc(F)cc2)c1Cl	PP1 inh 27 | PP1 inh confirm 41 | PP5 counter inactive
CC(=O)c1ccc(NC(=S)NC(=O)/C=C/c2ccco2)cc1	PP1 inh 23 | PP1 inh confirm 29 | PP5 counter inactive
CCc1ccc(Nc2n[n+](-c3ccccc3)c(-c3c(Cl)cccc3Cl)s2)cc1	PP1 inh 31, B2AR ag 80 | PP1 inh confirm inactive | PP5 counter inactive
CN(C(=O)c1ccccc1C(=O)OCC(=O)Nc1ccccc1)c1ccccc1	none
O=C(CN1C(=O)COc2ccccc21)NCCCN1CCOCC1	none
O=C1/C(=C/c2ccccc2Cl)SC(=S)N1CCCC(=O)N(CCO)c1ccccc1	PP1 inh 18 | PP1 inh confirm inactive | PP5 counter inactive
CC/C(C)=N/Nc1cccc([N+](=O)[O-])c1	none
Cc1nnc(NC(=O)c2ccc(S(=O)(=O)N3CCc4ccccc4C3)cc2)o1	PP1 inh 24 | PP1 inh confirm 21 | PP5 counter inactive
CCN(CC)CCOC(=O)c1ccc(N/C=C(/C#N)c2nc(-c3ccc4c(c3)OCO4)cs2)cc1	PP1 inh 65 | PP1 inh confirm 39 | PP5 counter inactive
COc1cccc(CNC(=O)CCS(=O)(=O)c2ccccc2Cl)c1	none
Cc1ccc(-c2nc(NCc3ccco3)c3ccccc3n2)cc1	none
O=C(O)C1C2CCC(O2)C1C(=O)NCCC1=CCCCC1 (configuration not stated)	PP1 inh 61 | PP1 inh confirm 31 | PP5 counter 41
Cc1ccc(S(=O)(=O)N2CCC(C(=O)OCC(=O)NCc3cccc(Cl)c3)CC2)cc1C	none (no result: PP1 inh)
CCC1CCCCN1CCCNC(=O)c1ccc2c(=O)n(CCOC)c(=O)[nH]c2c1 (configuration not stated)	none
COc1ccc(S(=O)(=O)Nc2noc3ccccc23)cc1OC	none
COc1ccc(N2CCN(C(=O)CSc3ncnc4scc(-c5ccc(C)cc5)c34)CC2)cc1	PP1 inh 26 | PP1 inh confirm 19 | PP5 counter inactive
N#Cc1cccc(C(=O)C(=O)N2CCN(c3ccccc3)CC2)c1	none (no result: PP1 inh, NadD block, B2AR ag, GRK2 inh)
Cc1nc(-c2ccccn2)nc(N(C)c2ccccc2)c1Cl	PP1 inh 27 | PP1 inh confirm 23 | PP5 counter inactive
CC(C)N1CCC(=O)NC1=O	none (no result: PP1 inh, GRK2 inh)
COc1ccc2cc3c(N)nn(C(=O)Cc4c[nH]c5ccccc45)c3nc2c1	PP1 inh 19 | PP1 inh confirm 17 | PP5 counter inactive
CCc1ccc(Nc2n[n+](-c3ccccc3)c(-c3ccc(N(CC)CC)cc3)s2)cc1	PP1 inh 24 | PP1 inh confirm inactive | PP5 counter inactive
CC1CCCN(S(=O)(=O)c2ccc(C(=O)Nc3nnc(C4=COCCO4)o3)cc2)C1 (configuration not stated)	PP1 inh 19 | PP1 inh confirm inactive | PP5 counter inactive
COc1ccc(CN2C(=O)Cc3c2nc(N)c2c(N)nc(N4CCOCC4)c(C#N)c32)cc1	PP1 inh 18 | PP1 inh confirm inactive | PP5 counter 14
O=C(Nc1nnc(C2=COCCO2)o1)c1ccc(Cc2ccccc2)cc1	PP1 inh 22 | PP1 inh confirm 20 | PP5 counter inactive
COC(=O)c1ccc(NC(=O)C2CCCN2C(=O)OCc2ccccc2)cc1 (configuration not stated)	none
O=C(O)c1cc(-c2ccccc2Cl)n(-c2cccc(Cl)c2)n1	PP1 inh 18.3 | PP1 inh confirm inactive | PP5 counter inactive
CCCN(CC(=O)Nc1ccc(F)c(F)c1F)C(=O)CCc1nc2ccccc2c(=O)[nH]1	none
COc1ccccc1NC(=O)NCCN1CCNC1=O	none
COc1cccc(N(C(=O)CS(=O)CC(=O)Nc2ccc(F)cc2)C(C(=O)NC2CCCCC2)c2cccs2)c1 (configuration not stated)	PP1 inh 20.0 | PP1 inh confirm 27.8 | PP5 counter inactive
Cc1sc2ncn(-n3c(C)ccc3C)c(=O)c2c1C	none
CC(=O)Oc1ccc2ccc3ccc(C(C)=O)cc3c2c1	none (no result: PP1 inh, GRK2 inh)

From PubChem
